# Assay results reported in the supplement of paper PMC10646978.
# ± gives the standard deviation.
# Key:
# Settings in all cases: modulator concentration 10 µM
# [1] = test system: RAW-Dual (murine macrophage reporter line); experiment: NF-kB reporter (SEAP) activity fold change vs agonist alone; higher = enhanced NF-kB activity
# Outline: (§1)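 RAW-Dual murine macrophage reporter cells were seeded at 50 000 per well in 384-well plates and pre-incubated 1 hour at 37 °C with compound pin-transferred to 10 μM final. After 1 hour, a PRR agonist was added and cells incubated overnight. Supernatant NF-κB (SEAP, QUANTI-Blue, 620 nm absorbance) and IRF (Lucia luciferase, QUANTI-Luc, luminescence) signals were divided by the mean agonist-only control on the same plate to give fold change. Two replicate plates were averaged, with errors by propagation.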
# [2] = test system: RAW-Dual (murine macrophage reporter line); experiment: IRF reporter (Lucia luciferase) activity fold change vs agonist alone; higher = enhanced IRF activity
# Outline: as §1
# [3] = test system: RAW-Dual (murine macrophage reporter line); experiment: viability score (confluency relative to resting cells, overnight) (fraction); higher = more viable, active = viable (0.7 or more)
# Outline: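 RAW-Dual macrophages in 384-well plates were treated overnight with compound at 10 μM final. IncuCyte imaging recorded confluency, and IncuCyte software built two confluency masks across every imaged well. The viability score expresses confluency relative to resting cells and was judged against a cutoff, which a compound met only if both masks exceeded 70% of resting cells.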
# [4] = agonist: CpG ODN 1826 0.5 ug/mL
SMILES,"NF-kB reporter [1, 4]",NF-kB reporter ([1]; agonist: LPS 0.1 ug/mL),NF-kB reporter ([1]; agonist: MPLA […]),IRF reporter ([2]; agonist: 3'3'-cGAMP 10 ug/mL),IRF reporter ([2]; agonist: LPS 0.1 ug/mL),IRF reporter ([2]; agonist: MPLA […]),viability score [3]
COc1ccc(N2C(=O)C(=Cc3ccc([N+](=O)[O-])s3)SC2=S)cc1,0.879 ± 0.17,1.55 ± 0.14,1.71 ± 0.16,0.439 ± 0.012,1.25 ± 0.23,1.2 ± 0.26,0.9 (active)
COc1ccc2c3c1O[C@H]1C[C@@H](O)C=C[C@@]31CCN(C)C2 [Prestw-588],1.13 ± 0.077,1.07 ± 0.091,0.95 ± 0.038,0.997 ± 0.056,0.987 ± 0.046,0.923 ± 0.16,0.998 (active)
CC(=O)N[C@@H](CS)C(=O)O,1.1 ± 0.082,1.05 ± 0.096,1.04 ± 0.052,0.931 ± 0.065,0.982 ± 0.076,1.04 ± 0.087,0.995 (active)
CCOc1ccccc1OCCCCOc1cccc(C)c1C,0.984 ± 0.1,1.03 ± 0.11,0.982 ± 0.061,1 ± 0.14,1.08 ± 0.13,1.1 ± 0.27,1 (active)
CN1CCN(C(=O)N2CCC3(CC2)CC3(F)F)CC1,1.1 ± 0.07,0.939 ± 0.12,0.974 ± 0.025,0.894 ± 0.035,0.914 ± 0.086,0.815 ± 0.086,0.996 (active)
CCCCC1=NC2(CCCC2)C(=O)N1Cc1ccc(-c2ccccc2-c2nn[nH]n2)cc1,1.05 ± 0.079,0.951 ± 0.08,0.978 ± 0.026,0.948 ± 0.052,1.01 ± 0.15,0.945 ± 0.18,1 (active)
Cc1nnc(NN=Cc2ccc(Cl)c([N+](=O)[O-])c2)[nH]c1=O,1.08 ± 0.12,1.02 ± 0.088,1.09 ± 0.045,1.01 ± 0.17,1 ± 0.082,1.07 ± 0.13,0.997 (active)
O=C(Nc1ccc(F)cc1)c1ccco1,0.904 ± 0.074,1.11 ± 0.12,1 ± 0.038,0.879 ± 0.15,1.03 ± 0.042,0.915 ± 0.11,0.996 (active)
O=C(CCCn1nc(-c2ccc(F)cc2)ccc1=O)Nc1ccc(C(F)(F)F)cc1,0.89 ± 0.097,0.97 ± 0.055,1.05 ± 0.038,0.346 ± 0.038,1.01 ± 0.041,0.748 ± 0.15,0.99 (active)
CCOC(=O)C1=C(CC)OC(N)=C(C#N)C1c1cccc(Oc2ccc(Cl)cc2)c1 (stereo unspecified),0.746 ± 0.058,0.662 ± 0.05,0.769 ± 0.073,0.281 ± 0.0095,1.13 ± 0.18,1.12 ± 0.2,0.972 (active)
COc1cc2ncnc(Nc3ccc(F)c(Cl)c3)c2cc1NC(=O)/C=C/CN1CCCCC1,0.666 ± 0.32,0.936 ± 0.083,0.989 ± 0.081,0.486 ± 0.026,0.958 ± 0.2,0.861 ± 0.22,0.988 (active)
CC(C)=CCC/C(C)=C/CC/C(C)=C/CSc1ccccc1C(=O)O,1.32 ± 0.071,0.929 ± 0.074,2.18 ± 0.19,0.18 ± 0.011,0.52 ± 0.084,0.721 ± 0.16,0.902 (active)
CCCCC1(C)OC(=O)C(=Cc2ccc(OC)c([N+](=O)[O-])c2)C(=O)O1 (stereo unspecified),0.994 ± 0.17,1.07 ± 0.11,0.951 ± 0.086,0.966 ± 0.038,1.16 ± 0.13,1.25 ± 0.15,1 (active)
